Bioassay records as filed in PubChem.
Compounds with a hit are over-represented: about 9.4% of the library has one in this group of screens.
FLuc modulator: firefly luciferase modulation, counter-screen for miR-21 project. P08659. purified FLuc, Km substrates, luminescence inhibition. Potency, µM (doses to about 57.5 µM), without a hit: at the highest dose activity change, negative = inhibition, actives largely listed as inhibitors. actives 6.9% (n = 360,000). AID 588342;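 note: plate controls were vehicle for no effect and reference inhibitor for full effect; nearly all actives have a fitted effect of over 55% in size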
Target sequence (P08659 whole entry, looked up): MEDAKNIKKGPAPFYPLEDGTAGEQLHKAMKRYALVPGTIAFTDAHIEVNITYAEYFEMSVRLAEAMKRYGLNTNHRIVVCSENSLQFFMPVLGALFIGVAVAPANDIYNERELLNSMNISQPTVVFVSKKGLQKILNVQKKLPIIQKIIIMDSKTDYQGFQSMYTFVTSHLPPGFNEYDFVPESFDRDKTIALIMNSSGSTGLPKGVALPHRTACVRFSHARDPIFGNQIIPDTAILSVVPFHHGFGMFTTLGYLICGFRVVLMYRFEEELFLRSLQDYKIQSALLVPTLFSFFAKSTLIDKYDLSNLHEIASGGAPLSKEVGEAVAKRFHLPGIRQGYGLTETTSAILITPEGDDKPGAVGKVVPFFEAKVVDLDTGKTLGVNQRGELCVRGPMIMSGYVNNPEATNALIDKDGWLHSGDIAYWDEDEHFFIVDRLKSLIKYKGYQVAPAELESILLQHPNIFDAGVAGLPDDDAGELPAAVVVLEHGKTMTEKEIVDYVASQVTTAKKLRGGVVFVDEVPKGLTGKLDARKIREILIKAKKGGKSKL
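Biochemical qHTS of compounds, final roughly 60 µM downward over six points, against 10 nM purified firefly luciferase using Km concentrations of substrates (10 uM D-luciferin, 10 uM ATP) in Tris acetate pH 7.5 buffer; luminescence output.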
ELG1 repair inh: blocks ELG1-dependent DNA repair in HEK293T cells; HEK293T ELG1-luciferase reporter, luminescence, 16 h; DNA damage induced by 5-fluorouridine; Potency, µM (top dose mostly 46.1 µM), for inactives: at the top dose activity change, negative = inhibition, most hits filed as inhibitors; actives 2.3% (n = 330,000); AID 504467; note: % is set by controls: 0 for no effect and ±100 for the full control effect; nearly all actives have a fitted effect of over 55% in size
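Cells (2,000 per well) received 5-fluorouridine plus test compound or DMSO and were incubated 16 hr at 37 °C, 5% CO2. Luciferase activity was read by luminescence 30 min after ONE-Glo addition; signal suppression marked inhibition of damage-induced ELG1 function.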
NPC1 promoter act: activators of NPC1 promoter. Potency, µM (doses to about 9.22 µM), for inactives: at the top dose activation, usual class: activators. Huh7 NPC1 promoter luciferase reporter, 24 h. actives 2.4% (n = 320,000); note: % of control where 0% means no effect; nearly all actives have a fitted effect of over 60% in size
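Compounds in DMSO were transferred onto Huh7 NPC1-luciferase reporter cells pre-incubated 2 h; after 24 h at 37 °C, Amplite reagent was dispensed and luminescence recorded 10 min later.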
SMN2 splice up: SMN2 splice variant enhancement | HEK293 SMN2-luciferase splicing reporter, luminescence, 30-36 h | Potency, µM (doses to about 46.1 µM), without a hit: at the highest dose activity change, positive = activation, hits mostly activators | actives 2.8% (n = 210,000) | AID 1458; note: % of control where 0% means no effect; nearly all actives have a fitted effect of over 55% in size
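qHTS luciferase splicing reporter: luminescence rises when SMN2 exon 7 is included in transfected HEK293 cells. Compound exposure lasted 30-36 h at 37C, with 4.5 mM final sodium butyrate as control, followed by a ONE-Glo read.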
ELG1 genotox: inducers of genotoxicity in HEK293T ELG1-luciferase cells. Potency, µM (series often up to 46 µM), without a hit: at the highest dose activity change, positive = activation, usual class: activators. HEK293T ELG1-luciferase reporter, luminescence, 16 h. actives 1.3% (n = 330,000); note: % of control where 0% means no effect; nearly all actives have a fitted effect of over 60% in size
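DMSO vehicle served as control against compound-treated ELG1-luciferase HEK293T cells; exposure lasted 16 hr at 37 °C and 5% CO2, followed by ONE-Glo luminescence detection after 30 min.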
Rab9 prom act: Rab9 promoter activation; Potency, µM (doses to about 9.22 µM), for inactives: at the top dose activation, negative = inhibition, most hits filed as activators; Huh7 Rab9 promoter-luciferase reporter, luminescence, 24 h; actives 2.8% (n = 320,000); note: % of control where 0% means no effect; nearly all actives have a fitted effect of over 60% in size
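Measured in stably transfected Huh7 cells bearing a Rab9 promoter–luciferase construct: 24 h compound treatment at 37 °C, followed by luminescence detection.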
* hit, by the source's call; ? = inconclusive; . = not tested or not shown; [ ] = remark or other dose. Calls come from the whole dose curve; as a rule, active = well fitted curve in the direction sought with a large enough effect; inconclusive = small, poorly fitted or top-dose-only effect, or another doubt; inactive = no such curve, though single readings can be large; an effect the other way counts as inactive or inconclusive. Potency is the fitted concentration of half-maximal effect.

SMILES	FLuc modulator	ELG1 repair inh	NPC1 promoter act	SMN2 splice up	ELG1 genotox	Rab9 prom act
O=C(NCCc1csc(-c2ccc(F)cc2)n1)c1c(F)cccc1Cl	-19.3%	.	.	.	.	.
CC(=O)c1cccc(-n2c(=O)c3c4c(sc3n(CC(=O)c3ccc(Cl)cc3)c2=O)CN(C(C)=O)CC4)c1	0.2%	.	.	-3.2%	.	.
CCN(CC)S(=O)(=O)c1ccc(NC(=O)COC(=O)c2ccc(-n3nc(C)cc3C)cc2)cc1	1.0%	?	-0.5%	-3.6%	-0.9%	-0.5%
c1ccc(-c2nc(-c3ccccc3)c(NC3CCCCC3)o2)cc1	.	.	.	3.7%	.	.
CCn1c(SCC(=O)N2CCOCC2)nc2sc3c(c2c1=O)CCCC3	-1.1%	5.4%	-1.1%	.	6.4%	2.6%
Cc1cc(C)cc(NC(=O)CN2C(=O)NC(C)(c3ccccc3)C2=O)c1 (stereo not drawn)	-19.6%	4.1%	-6.2%	-10.7%	2.1%	11.9%
Cc1noc(C)c1COC(=O)c1ccc(F)c(S(=O)(=O)N2CCCCC2)c1	-3.6%	?	-3.4%	-26.9%	-6.1%	-3.5%
COCCNC(=O)c1cn(C)c2ccc(S(=O)(=O)N(C)C3CCCCC3)cc2c1=O	8.8%	?	-1.9%	2.0%	0.0%	2.0%
Cc1cccc(OCCSc2nc3ccccc3n2CC(=O)N2CCOCC2)c1	-1.4%	.	.	.	.	.
CCCCNc1nc(N)nc(-c2cc(Cl)ccc2O)n1	9.53µM*	?	3.55µM*	6.31µM*	?	2.82µM*
O=C(COc1ccc(NC(=O)c2cccs2)cc1)c1ccc(F)cc1	1.9µM*	14.1%	11.0%	.	22.1%	17.6%
COc1ccccc1N1CCN(c2ccc(NC(=O)c3ccc(C)cc3)cc2C(=O)O)CC1	-13.7%	.	.	.	.	.
CCOc1ccc(OCCCC(=O)ON=C(N)c2ccccc2Cl)cc1	5.1%	8.5%	-2.1%	.	1.4%	-3.6%
CNC(=S)N(CCc1cccc(C)c1)Cc1cc2cc(OC)c(OC)cc2[nH]c1=O	-1.3%	13µM*	3.1%	-18.4%[1.84 µM]	0.3%	-1.4%
CCCCC(Sc1nc2cc3c(cc2c(=O)n1CCCC(=O)NCc1ccc(OC)cc1)OCO3)C(=O)OCC (stereo not drawn)	-1.7%	.	.	.	.	.
O=C(Nc1ccc2nc(-c3ccco3)c(-c3ccco3)nc2c1)N1CCN(c2ccccn2)CC1	?	11.6µM*	0.5%	?	-13.6%	1.1%
CC(C)CC1(C(=O)NCC2CC2)C=CCN1C(=O)c1ccccc1 (stereo not drawn)	.	.	.	12.6µM*	.	.
COc1ccc(-n2c(=O)c3ccccc3n(Cc3ccc(F)cc3Cl)c2=O)cc1OC	1.1%	.	.	-5.8%	.	.
CCOc1ccc(CNC(=O)c2cc3c(=O)n(Cc4cccs4)ccc3nc2C)cc1	-0.2%	.	.	.	.	.
COc1ccc(-c2cc(=O)n3[nH]cnc3n2)cc1	15.1µM*	.	.	.	.	.
COc1ccc(-n2nc(C(=O)NCC(=O)N3CCCC3)c3ccccc3c2=O)cc1Cl	8.49µM*	-3.6%	-2.1%	.	-5.4%	10.9%
CC(=O)Nc1cccc(NC(=O)Nc2ccc(C(C)=O)cc2)c1	10.7µM*	?	23.8%	19.0%	?	11.1%
COc1ccccc1/C=C1\Cc2ccccc2C1=O	10.7µM*	?	8.1%	.	?	0.6%
C/C(=N\NC(=O)C1=NNC(=O)C1C)c1cccs1 (stereo not drawn)	?	?	?	?	?	3.98µM*
COc1ccc(/C=C/C(=O)Nc2ccccc2)cc1OC	13.5µM*	?	?	12.6µM*	?	3.16µM*
SMILES	FLuc modulator	ELG1 repair inh	NPC1 promoter act	SMN2 splice up	ELG1 genotox	Rab9 prom act
CC(C)(C)OC(=O)C[C@H]1C/C=C\C[C@@H](CC(=O)N(CCO)Cc2ccccc2)C(=O)N2CCC[C@@H]2COC1=O	.	?	.	.	-2.7%	.
O=C(/C=C/c1ccccc1)c1ccc(O[C@H]2OC(CO)C(O)C(O)C2O)cc1O (stereo partly drawn)	.	.	.	4.3%	.	.
COc1ccc(CCNC(=O)c2nnn(-c3ccc4c(c3)OCCO4)c2N)cc1OC	19µM*	?	13.2%	.	9.7%	-4.5%
Cc1cccc(CNc2ncncc2-c2cccc(NS(C)(=O)=O)c2)c1	.	.	.	-0.4%	.	.
CC1CCC(=C(C#N)c2nc(-c3cc4ccccc4oc3=O)cs2)CC1 (stereo not drawn)	2.69µM*	?	3.55µM*	?	6.51µM*	3.98µM*
COc1ccc(C(CNC(=O)C(=O)Nc2ccc3c(c2)OCCO3)N2CCN(C)CC2)cc1 (stereo not drawn)	3.7%	19.6%	1.2%	.	-1.9%	-8.8%
Cc1ccc(NP(=O)(c2ccc(N(C)C)cc2NC(=O)c2cccs2)N2CCOCC2)cc1 (stereo not drawn)	-18.7%	?	-2.5%	14.8%	-0.4%	11.6%
O=c1oc2c(CN3CCOCC3)c(O)ccc2c2ccccc12	?	?	3.98µM*	2.6%	12.8%	29.1%
CC(=O)N1CCN(C(=S)Nc2ccc(SC(F)F)cc2)CC1	-7.1%	-2.8%	-7.2%	?	-1.8%	-0.2%
O=C(Nc1cc(F)ccc1F)C1CCN(C(=O)c2cnn(-c3ccccc3)c2-n2cccc2)CC1	-0.7%	.	.	-17.7%	.	.
O=C(C1=C[C@@H](c2ccccc2)C[C@@H](OCCCCO)O1)N1CCN(Cc2ccc3c(c2)OCO3)CC1	1.4%	-27.5%	-0.8%	.	-2.2%	3.2%
COc1ccc(C(=O)NCc2nc(-c3cccc(C)c3)no2)cc1OC	-10.2%	.	.	5.1%	.	.
CNC(=O)Nc1ccc2nc(C)oc2c1	2.7%	11.0%	-7.3%	.	-0.3%	-9.2%
Cc1cc(C)nc(N2CCCC(C(=O)NC(C)C)C2)n1 (stereo not drawn)	-0.6%	-7.2%	-2.2%	-8.9%	-4.6%	-2.3%
COc1cccc(CSc2nc(-c3ccccc3OC)nc3c2Cc2c(CO)cnc(C)c2O3)c1	4.3%	.	.	.	.	.
Cc1cc(-c2ccc(N=Nc3c(S(=O)(=O)O)cc4cc(S(=O)(=O)O)cc(N)c4c3O)c(C)c2)ccc1N=Nc1c(S(=O)(=O)O)cc2cc(S(=O)(=O)O)cc(N)c2c1O	21.3µM*	7.3µM*	-12.8%	.	-44.3%	-12.3%
O=C(c1ccc(NC(=O)C2(c3ccccc3)CCOCC2)cc1)N1CCOCC1	-0.5%	.	.	-4.0%	.	.
COc1cc(/C=C(\C#N)c2nc(-c3cc4ccccc4oc3=O)cs2)ccc1O	0.1%	?	-0.4%	-17.4%	4.5%	-7.4%
CCOC(=O)c1nc2sc3c(c2c(=O)[nH]1)CCC(C)C3 (stereo not drawn)	16.9µM*	9.5%	-4.6%	.	1.2%	-1.9%
CC(C)c1cc(NCC2CCCO2)n2c(nc3ccccc32)c1C#N (stereo not drawn)	?	16.4µM*	-4.3%	16.7%	-13.3%	-6.5%
CCO[C@H]1OC(C(=O)N2CCN(Cc3ccc4c(c3)OCO4)CC2)=C[C@@H](c2cn(C(C)=O)c3ccccc23)[C@@H]1CCCO	1.2%	10.3µM*	1.7%	.	-10.8%	-6.2%
CN1C=CC=C/C1=C1/N=C(c2ccccc2)OC1=O	?	9.6%	?	?	3.1%	3.16µM*
CCC(COC)NCc1cn(-c2ccc(OC)cc2)nc1-c1cccc(F)c1 (stereo not drawn)	-7.2%	?	-1.2%	.	-6.7%	1.4%
COc1ccccc1CCNC(=O)C(=O)NCC(c1ccco1)S(=O)(=O)c1ccc(F)cc1 (stereo not drawn)	-0.3%	.	.	.	.	.
